Assay outcomes as filed in PubChem.
Pf growth 48h: inhibits P. falciparum growth in the first generation, 48 h. P. falciparum luciferase growth in erythrocytes, 48 h. Potency, µM (titrated, usually from 28.7 µM), for inactives: at the highest dose activity change, negative = inhibition, usual class: inhibitors. hit rate 5.9% among 310,000; also: % is scaled to controls: 0 for no effect and ±100 for the full control effect
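Here the parasites carry a stable luciferase gene and grow inside erythrocytes in Albumax-based RPMI medium with compound for one erythrocytic cycle. Activity is scored as loss of luminescent signal.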
Sm TGR inh: inhibitors of Schistosoma mansoni thioredoxin glutathione reductase | Q962Y6 | purified TGR, DTNB reduction, TNB absorbance 405 nm | Potency, µM (highest dose often 114 µM), for the others: at the highest dose activity change, negative = inhibition, most hits filed as inhibitors | hit rate 3% among 360,000; also: % is scaled to controls: 0 for no effect and ±100 for the full control effect; nearly all actives have a fitted effect of over 60% in size
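Kinetic colorimetric format: TGR-catalysed, NADPH-driven DTNB reduction monitored via TNB absorbance. Enzyme dispensed at 20 nM; compound exposure 15 min at room temperature before reaction start.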
Pf growth 96h: P. falciparum growth inhibition at 96 hours; P. falciparum luciferase reporter growth, 96 h; Potency, µM (top dose mostly 28.7 µM), for the others: at the highest dose activity change, negative = inhibition, actives largely listed as inhibitors; hit rate 6.9% among 320,000; AID 504834; also: % is scaled to controls: 0 for no effect and ±100 for the full control effect
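Luminescence readout: decreased luciferase signal marks inhibited growth of reporter-expressing P. falciparum in infected red cells (2% hematocrit, 0.05% parasitemia final), exposed to compound two generations (96 h, 37 C, 5% CO2).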
AMA1 RON2 block: inhibitors of Plasmodium falciparum AMA1-RON2 interaction; AlphaScreen AMA1-biotinylated RON2 peptide binding; Potency, µM (series often up to 58.2 µM), inactives show at the top dose activity change, negative = inhibition, usual class: inhibitors; hit rate 0.2% among 360,000; AID 720542;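 also: 0% = vehicle wells and -100% = peptide control; nearly all actives have a fitted effect of over 45% in size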
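AMA1 (3D7) with his tag at 25 nM final met compounds first, then biotinylated RON2 peptide at 25 nM; detection used donor plus acceptor beads, 10 µg/mL apiece, read by AlphaScreen after 30 min at room temperature.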
NS1 function inh: blocks influenza NS1 protein function; Potency, µM (doses to about 46.1 µM), for the others: top-dose activity, positive = more growth; hit rate 0.4% among 270,000; AID 2326; calls by dose curve; also: actives are rising curves; nearly all actives have a fitted effect of over 50% in size
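A cell-based growth assay was used: compounds that relieve NS1-induced slow growth of budding yeast raise OD600. Assay medium was yeast nitrogen base with ammonium sulphate and -URA supplement, pH 6.0, with 2% galactose.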
* hit, by the source's call; i = inactive; u = inconclusive; x = no result shown; [ ] = dose if it differs, or a comment. Compounds with a hit are over-represented: about 11% of the library has one in this group of screens. Unless noted, calls follow the shape of the dose curve; as a rule, active = well fitted curve in the direction sought with a large enough effect; inconclusive = small, poorly fitted or top-dose-only effect, or another doubt; inactive = no such curve, though single readings can be large; an effect the other way counts as inactive or inconclusive. Potency is read from the fitted curve at half-maximal effect.

SMILES | Pf growth 48h | Sm TGR inh | Pf growth 96h | AMA1 RON2 block | NS1 function inh
CCOC(=O)c1c(NC(=O)C2CCCCC2)sc2c1CCN(C(C)C)C2 | -11.4% | -24.5% | 13.1µM* | -0.5% | -8.1%
COc1ccc(CCNC(=O)C(=O)NCC(c2cccs2)S(=O)(=O)c2cccs2)cc1 (centres undefined) | x | 28.2µM* | x | x | x
O=C(c1ccc(S(=O)(=O)c2cccc(Cl)c2)c([N+](=O)[O-])c1)N1CCN(c2ccccn2)CC1 | u | 3.55µM* | u | -18.4% | x
C=CCSc1nnc2c(n1)OC=Nc1ccc(Br)cc1-2 | -16.4% | 7.94µM* | u | 2.5% | -26.6%
COc1c(C)cc(C(=O)C2CCCN(C3CCOCC3)C2)cc1C (centres undefined) | -6.9% | 12.6µM* | -26.1% | 4.0% | -2.3%
COC(=O)C1=NN(N=O)C2(CC(=O)N(c3cc(C)cc(C)c3)C2=O)C1 (centres undefined) | x | 25.1µM* | -4.3% | 20.9% | -3.3%
Cc1ccc2cc(C)c(SCC#N)nc2c1 | 10.9% | 12.6% | u | 5.4% | -2.6%
CCCNC(=O)CSc1nc2ccccc2c(=O)n1CCC | 11.2% | 13.4% | -23.5% | -10.4% | x
O=C(CSc1nnc2[nH]c(=O)cc(-c3ccccc3)n12)Nc1ccc(F)cc1F | x | 0.2% | x | x | x
Nc1c(N(CCCO)C(=O)C2CCCCC2)c(=O)[nH]c(=O)n1Cc1ccccc1 | x | x | x | -6.2% | x
Cc1nn(-c2ccccc2)c(C)c1C(=O)NCc1ccc(S(N)(=O)=O)cc1 | -3.1% | 2.6% | 21.5% | 4.2% | -0.3%
COCCn1ccc2c(OCC(=O)Nc3cccc(C(F)(F)F)c3)cccc2c1=O | x | 29.7% | x | x | x
COc1ccc(C2C(C#N)=C(N)OC3=C2C(=O)CCC3)cc1Cn1nc(C)c([N+](=O)[O-])c1C (centres undefined) | 11.7µM* | -22.2% | 24.0% | 0.4% | -4.0%
CCC(CC)c1nnc(NC(=O)CS(=O)(=O)c2ccccc2)s1 | 4.6% | 6.2% | 3.3% | 5.7% | 11.5%
COC(=O)c1c[nH]c2c1-c1cc(C(=O)OCc3ccccc3)n(S(=O)(=O)c3ccc(C)cc3)c1C(=O)C2=O | x | x | x | -7.7% | x
CCCc1nc2ccccc2n1CCc1ccccc1 | 3.29µM* | -11.1% | 3.7µM* | 14.8% | -18.4%
CNC(=O)c1cccc(N2CCCC2=O)c1 | 20.3% | 2.6% | 19.3% | -8.9% | 3.4%
COC(=O)C1=C(C(=O)OC)[C@@H]2N(C)c3ccc(OC)cc3[C@@]23C[C@@H](C(=O)OC)N(C(=O)C2CCC2)C3=N1 | u | 7.8% | 50.8% | u | -14.3%
O=C(CSC1=NNC(c2ccccn2)S1)Nc1ccc(C(F)(F)F)cc1 (centres undefined) | u | -1.2% | u | -20.9% | 1.5%
Cc1ccc(O)c(C2=NNC(c3ccc(Cl)cc3)C2)c1 (centres undefined) | u | 44.7µM* | u | 83.9% | -54.6%
COc1ccc(NC(=O)CSc2ccccc2)cn1 | 40.2% | u | 65.4% | -13.4% | x
COc1ccc(CNC(=O)C(=O)NCC(c2cccs2)S(=O)(=O)c2cccs2)cc1 (centres undefined) | x | 28.2µM* | x | x | x
COc1ccc(C(CNC(=O)c2ccc(Cl)c(S(=O)(=O)N3CCCC3)c2)N2CCCC2)cc1 (centres undefined) | 13.1µM* | -7.6% | 7.38µM* | -0.2% | x
COc1ccc(-c2nnc(N3CCOCC3)c3ccccc23)cc1 | -8.9% | 2.6% | 13.1µM* | -2.8% | 23.3%
Nn1c(SCC(=O)NNC(=O)c2ccccc2)nnc1-c1ccccc1F | u | 1.1% | 20.0% | 117.5% | x
SMILES | Pf growth 48h | Sm TGR inh | Pf growth 96h | AMA1 RON2 block | NS1 function inh
C#CCOCCOCCOCCNc1nc(N2CCN(C(=O)CCCCCCCCCCNC(=O)[C@H](CCCCN)n3cc(C)nn3)CC2)nc(N2CCN(C(=O)CCCCCCCCCCNC(=O)[C@H](CCCN=C(N)N)n3cc(C[C@@H](C)CC)nn3)CC2)n1 | 1.85µM* | -26.5% | 1.47µM* | u | x
O=C(N/N=C/c1c(O)n(-c2cccc3ccccc23)c(=O)[nH]c1=O)c1ccncc1 | 9.7% | 14.1µM* | 51.3% | -7.1% | -6.4%
CCC(Cc1ccccc1)NC(=O)c1cc(S(=O)(=O)N2CCCCC2)c[nH]1 (centres undefined) | -19.1% | -3.3% | 2.94µM* | 10.0% | -13.5%
COc1ccc2c(c1)C(=O)N1[C@H]3c4cc(Cl)ccc4OC[C@@H]3[C@H](c3ccccc3)[C@]1(C)C(=O)N2 | x | x | x | 4.5% | x
NC(=O)C1CCN(C2CC(=O)N(c3ccc(F)c(Cl)c3)C2=O)CC1 (centres undefined) | 6.3% | 25.1µM* | 44.9% | -8.9% | -147.0%
COc1ccc2[nH]c(CN3CCN(CC=C(C)C)C(CCO)C3)c(C)c2c1 (centres undefined) | -14.6% | -18.6% | u | -19.8% | 11.2%
CCOc1ccc(-n2c(C)cc(C(=O)CCl)c2C)cc1 | 3.7% | 4.47µM* | u | -17.3% | x
CC(C)N(C(=O)CSc1nc2ccccc2n1Cc1ccc(F)cc1)C(C)C | 4.65µM* | 0.0% | 26.8% | 3.2% | -26.2%
NC(=O)c1sc2nc(-c3ccccc3)ccc2c1N | u | -21.4% | 0.0% | 1.3% | -5.7%
COc1cc(OC)c(OC)cc1CNC(=O)c1ccc(S(=O)(=O)N2CC(C)OC(C)C2)cc1 (centres undefined) | u | -5.8% | 10.4µM* | -5.0% | x
Oc1ccc(C[C@@H]2CNCCN2CCc2cccc3ccccc23)cc1 | 13.1µM* | -13.3% | u | 11.9% | x
COc1ccc(NC(=O)C2(S(=O)(=O)c3ccc(C)cc3)CC2)c(OC)c1 | x | 5.6% | x | x | x
CC(=NNC(=O)c1ccccc1N)c1ccccc1O | x | x | x | 111.4% | x
Cc1c(N(C(=O)CNC(=O)c2ccccc2)C2(C(=O)NC3CCCCC3)CCCCC2)c(=O)n(-c2ccccc2)n1C | 5.86µM* | -3.0% | u | 9.6% | x
COc1ccc(NC2CCN(C3CC(=O)N(c4ccc(F)c(Cl)c4)C3=O)CC2)cc1 (centres undefined) | 29.3% | 11.2µM* | -97.4% | -9.9% | -54.2%
COc1ccc(C(C)=O)cc1COC(=O)CNC(=O)c1ccc(F)cc1 | 0.4% | u | -26.7% | -1.1% | -1.7%
CCCCN(C)C(=O)C1CCN(CCCc2ccccc2)CC1 | 2.33µM* | 13.9% | x | 23.8% | 6.4%
CCOc1cccc(CC(=O)NCc2ccc3c(c2)CCN3C(C)=O)c1OCC | x | 1.8% | x | x | x
COc1ccc(S(=O)(=O)N2CCCCC2)cc1NS(=O)(=O)c1ccc(CNC(C)=O)cc1 | x | x | x | -9.0% | x
Cc1ccc(C23CC4CC(CC(C(=O)N5CCN(C)CC5)(C4)C2)C3)cc1 | u | 8.5% | u | 1.4% | -3.7%
O=c1[nH]c2ccccc2n1CCCN1CCC(n2c(=O)[nH]c3cc(Cl)ccc32)CC1 | 10.7µM* | 11.9% | 4.78µM* | -20.3% | -0.2%
CCCNC(=O)CCCCn1c(=S)[nH]c2c([nH]c3ccc(OC)cc32)c1=O | 198.0% | -1.2% | -1.0% | 114.7% | x
CCN(CC)S(=O)(=O)c1ccc(N/N=C(\C)c2ccc(OC)cc2O)nc1 | 13.1µM* | 2.5% | u | 38.4% | -39.7%
CC1=NC(=O)C(N=Nc2ccccc2C(=O)O)N1c1ccccc1 (centres undefined) | -29.8% | -15.5%[57.1 µM] | 4.65µM* | 48.4% | -1.9%
